HT1080NT lethal – kills 2HG-producing HT-1080-NT fibrosarcoma cells; HT-1080-NT fibrosarcoma viability, CellTiter-Glo ATP luminescence, 48 h; Potency, µM (top dose mostly 46.1 µM), for inactives: at the top dose activity, negative = less viability, usual class: cytotoxic; 1.6% of 360,000 active;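 further: NT is the 2HG producing partner of a matched IDH1 knockdown line; potency means the concentration at half of the fitted maximal effect; 0% = DMSO-treated cells and -100% = media-only wells without cells; nearly all actives have a fitted effect of over 55% in size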
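Viability by CellTiter-Glo luminescence after 48 h compound exposure at 37C of HT-1080-NT cells (750/well, RPMI, 5% FBS). % activity scaled between DMSO wells and medium-only wells, then curve-fitted and categorized by curve class.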
IL1B secr inh – blocks inflammasome-driven IL-1 beta release; activity change, % at 57.5 µM; 4.7% of 360,000 active; THP-1 LPS/ATP IL-1B secretion, AlphaLISA, 16 h; active compounds read low; in the data active means activity change below about -50%; inconclusive means mostly about -30% to -49%
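THP-1 cells pretreated 1 hr with compounds (up to 57.5 uM final), then stimulated with LPS (250 ng/mL final) plus ATP (1.25 mM final); secreted IL-1B measured by AlphaLISA after 16 hr, decreased signal indicating inhibition.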
TDP1 cell noCPT – qHTS for Inhibitors of human tyrosyl-DNA phosphodiesterase 1 (TDP1): qHTS in cells in absence of CPT. Potency, µM (doses to about 46.2 µM), for inactives: top-dose activity change, negative = growth inhibition, usual class: inhibitors. 15% of 420,000 active. DT40 Tdp1-/- hTDP1 cells, no CPT, ATP luminescence, 48 h; further: potency means the concentration at half of the fitted maximal effect; nearly all actives have a fitted effect of over 55% in size
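Growth kinetics read by CellTiter-Glo luminescence after ≥48 hr at 37 °C. Cells: DT40 Tdp1-/- stably carrying human TDP1, 400 per well, compound exposure in the absence of CPT (DMSO vehicle).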
uPA generation – cell surface uPA generation inhibition; cell surface uPA generation assay, qHTS; Potency, µM (titrated, usually from 38.3 µM), for inactives: at the top dose activity change, negative = inhibition, most hits filed as inhibitors; 0.31% of 330,000 active; AID 540303; active means well fitted inhibition curve with a large enough effect; inconclusive means small, poorly fitted or top-dose-only effect; inactive means no such curve, though single readings can be large or run the other way; tested in mouse RAW 264.7 cells; further: potency means the concentration at half of the fitted maximal effect; nearly all actives have a fitted effect of over 55% in size
DT40 TDP1 CPT – DT40-hTDP1 cell growth loss with CPT; chicken DT40 Tdp1-/-;hTDP1 cells + 20 nM CPT, ATP luminescence, 48 h; 12% of 420,000 active; AID 686979; Potency, µM (titrated, usually from 46.2 µM), for inactives: at the highest dose activity change, negative = growth inhibition, hits mostly inhibitors; further: potency means the concentration at half of the fitted maximal effect; nearly all actives have a fitted effect of over 55% in size
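Chicken DT40 Tdp1-/- cells complemented with human TDP1, 400 cells/well, exposed to compounds plus 20 nM camptothecin for at least 48 h at 37 C; viability read as ATP content by CellTiter-Glo luminescence.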
HT1080 IDH1KD tx – kills HT-1080 cells with IDH1 knockdown; HT-1080 IDH1 knockdown viability, ATP luminescence, 48 h; Potency, µM (top dose mostly 46.1 µM), inactives show at the top dose activity, negative = toxicity, actives largely listed as cytotoxic; 2% of 360,000 active;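 further: potency means the concentration at half of the fitted maximal effect; 0% = DMSO wells and -100% = cell-free medium wells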
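CellTiter-Glo luminescence after 48 h compound exposure at 37 degrees C of IDH1-knockdown HT-1080 cells in 5% FBS RPMI. %Activity scaled between DMSO wells and cell-free media wells, with curves fitted and assigned curve classes.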
An asterisk follows results filed as active; ? = inconclusive; · = not tested or not shown; [ ] = another dose, or the depositor's remark. Sampled rows, rich in hits. Any-hit rate of the full collection: about 19%. Unless noted, the call rests on the fitted dose curve; in most records, active means well fitted curve in the direction sought with a large enough effect; inconclusive means small, poorly fitted or top-dose-only effect, or another doubt; inactive means no such curve, though single readings can be large; an effect the other way counts as inactive or inconclusive. Unless noted, on the % scale 0 is the no-effect control and ±100 the full control effect.

SMILES	HT1080NT lethal	IL1B secr inh	TDP1 cell noCPT	uPA generation	DT40 TDP1 CPT	HT1080 IDH1KD tx
O=C(C1=C[C@@H](C2CC2)C[C@@H](OCc2ccc(CO)cc2)O1)N1CCN(Cc2ccc3c(c2)OCO3)CC1	2%	-28	21µM*	6%	?	-9%
O=c1cnc2cnc(Oc3ccccc3)nc2n1CCc1ccccc1	·	·	-18%	·	15%	·
Cc1ccc(-n2c(Cc3ccccc3)n[nH]c2=S)c(C)c1	-10%	-67*	-14%	-7%	18%	2%
COc1ccc(NC(=O)CCC(=O)c2cccs2)cc1Cl	16%	2	1%	-9%	4%	3%
Cc1cccc(C)c1OCCCn1c(CCNC(=O)C2CCCCC2)nc2ccccc21	·	·	18µM*	·	15µM*	·
COc1ccccc1Nc1nnc(SCC(=O)c2c(N)n(C3CC3)c(=O)[nH]c2=O)s1	-27%	29	0%	1%	2%	-18%
COCc1ccc(C(=O)N2CCCC(C(=O)c3ccc(SC)cc3)C2)s1 (configuration not stated)	-2%	0	?	-6%	?	-9%
CCOCCCNC(=S)N1CCN(Cc2ccc3c(c2)OCO3)CC1	7%	17	-26%	2%	-14%	5%
COc1ccc(CN=CC2=C(O)CNC2=O)cc1	16%	?	-5%	0%	2%	10%
O=C(O)c1ccc(CNC(=O)C2CCN(S(=O)(=O)c3cccs3)CC2)cc1	1%	21	13%	·	1%	1%
Cc1ccccc1NCCC(=O)Nc1ccc(Cl)cc1	-2%	-6	?	-2%	?	-15%
COCCn1c(-c2ccccc2)csc1=Nc1cccnc1	-18%	-11	?	-1%	16µM*	-10%
CCOC(=O)c1sc(=S)n(-c2ccccc2)c1NC(C)=O	-12%	1	-29%	3%	-4%	-21%
O=C(c1cc2cc(Cl)ccc2[nH]1)N1CCN(c2ccc(F)cc2)CC1	3%	-85*	-11%	-7%	-14%	-2%
C=CCn1c(=O)c2c(nc(Br)n2Cc2ccccc2Cl)n(C)c1=O	-13%	-1	?	0%	18µM*	-4%
COc1ccc(CNC(=O)CN2CCC(NC(=O)c3cccc(OC)c3)CC2)cc1	1%	5	-21%	-1%	-1%	-8%
O=C(CC1C(=O)NCCN1CC1CCCCC1)NCc1cc(F)ccc1F (configuration not stated)	-5%	-11	?	2%	23µM*	-8%
Cc1cc(N2CCOCC2)nc(-c2ccccc2O)n1	1%	?	?	1%	?	-4%
CC(C)COc1ccc(C(=O)Nc2scc(-c3ccc(Cl)cc3Cl)c2C(N)=O)cc1	18%	-3	9.2µM*	4%	16µM*	8%
OC(c1ccc(-c2ccccc2)cc1)c1ncc(-c2ccccc2)[nH]1 (configuration not stated)	-18%	17	?	·	?	?
Cc1nn(C)c(C(=O)NCc2ccc(Cl)cc2)c1Cl	-10%	-9	4.1µM*	-7%	4.1µM*	-24%
Cc1ccc2c(CC(=O)N3CCN(c4ccccc4)CC3)coc2c1	4%	-10	6%	-3%	-4%	-22%
C=C(C)COc1ccc(-c2[nH]ncc2Oc2cccc(OC)c2)c(O)c1	23µM*	-17	13µM*	5%	?	?
CC(C)(C)C(=O)NCCc1nc2ccccc2n1CC(=O)c1ccccc1	4%	13	?	1%	-23%	2%
COc1ccccc1NC(=O)CNC(=O)CC12CC3CC(CC(C3)C1)C2	?	-2	-70%	3%	1.6µM*	?
SMILES	HT1080NT lethal	IL1B secr inh	TDP1 cell noCPT	uPA generation	DT40 TDP1 CPT	HT1080 IDH1KD tx
O=C(Nc1cccc(F)c1)c1cccc2c1C(=O)N(C1CCCCC1)C2	0%	26	-1%	4%	1%	-1%
O=S(=O)(c1ccc(Cl)nc1)N1CCCc2ccccc21	10%	14	?	-4%	-16%	1%
Cc1ccc(-c2csc(NC(=O)c3cccc(N4C(=O)CCC4=O)c3)n2)o1	-2%	-7	?	3.5µM*	3%	5%
O=C(Nc1ccc(Br)cc1)c1ccc(F)c(S(=O)(=O)N2CCc3ccccc32)c1	·	·	21µM*	·	23µM*	·
COc1ccc(-c2coc3c(C(=O)Nc4cccc(C(C)=O)c4)cccc23)c(C)c1	-19%	8	21µM*	·	18µM*	?
Cc1ccc2c(c1)nnn2C1CCN(CC(=O)Nc2ccccc2N2CCOCC2)CC1	?	-53*	23µM*	-6%	18µM*	?
C#CCN(C(=O)c1ccc(OC2CCN(Cc3ccccn3)CC2)cc1)C1CCCCC1	1%	?	?	-8%	16µM*	-2%
COc1ccccc1C1CN(CCNC(=O)[C@@H]2CSC(=O)N2)Cc2ccccc2O1 (some centres not stated)	·	·	-16%	·	-1%[9.04 µM]	·
N#C/C(=C1\C(=O)Nc2c(Cl)cc(Cl)cc21)c1nnc2n1CCCCC2	22%	?	-13%	-4%	?	3%
Clc1ccc(-n2cnnn2)cc1	-3%	7	?	-8%	8%	-5%
O=c1c2c3c(sc2ncn1/N=C/c1ccc(Br)o1)CCCC3	-6%	?	-15%	0%	-4%	5%[9.24 µM]
CCc1ccccc1NC(=O)C1CCCN(c2nnc(-n3c(C)ccc3C)s2)C1 (configuration not stated)	·	·	21µM*	·	21µM*	·
COc1ccc(NC(=O)c2ccc3c(c2)NC(=O)CS3)cc1S(=O)(=O)Nc1ccc(Br)cc1	-1%	-25	29µM*	?	?	-19%

Source: PubChem
